The values below come from PubChem BioAssay AID2016 (NMMLSC, 2009).

The whole screen tested about 330,000 compounds, of which about 1,700 (0.52%) were called active. The full list was thinned out, with actives kept by preference. Values without a mark were called inactive.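 How the source made its calls: active means GFP response versus DMSO above a set limit, roughly screen mean plus 3 SD (cut at about 180% in these data); inconclusive means fewer than 70 cells counted for a yeast strain; inactive means the rest.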

This assay is described as follows: TOR pathway GLN3 branch reporter MEP2-GFP changes – S. cerevisiae, multiplex flow cytometry, MLPCN library, primary screen (AID 2016).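 Further: median GFP fluorescence of the barcode-gated MEP2-GFP cells per well.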 The following applies: S. cerevisiae MEP2-GFP strain, 3 h, at 10 µM, hits give high values, 100% = DMSO control level.
`CC(=O)C12CC(C)=C(C)CC1CC1C3CCC4=CC(=O)CCC4(C)C3CCC12C` (centres undefined): the GFP response vs DMSO was 101%.
Next, `CC(=O)O[C@]1(C(C)=O)CC[C@H]2[C@@H]3C=C(C)C4=CC(=O)CC[C@]4(C)[C@H]3CC[C@@]21C`: 180% [may fluoresce violet] (active); `COc1ccc(CN2CCn3ncc(C(=O)Nc4ccc(Cl)cc4Cl)c3C2=O)cc1`: 107%.
`Cc1ccc2cc3cc(C(=O)N4CCCCCC4)oc3nc2c1`: the GFP response vs DMSO is 97.2%.
Next, `CC1CC(NC(=O)/C(C#N)=C/c2ccc[nH]2)CC(C)(C)C1` (centres undefined): 90.7%; `COCCn1c(C)cc(C(=O)CSc2nnc(C3CC3)n2C2CC2)c1C`: 101%.
Next, `CCOC(=O)c1cnc(SCC(=O)Nc2ccccc2C(=O)OC)nc1N`: 98.3%.
As to `CC(C)(C)NC(=O)C(c1ccc(Cl)cc1)N(CCO)C(=O)c1snc(C(N)=O)c1N` (centres undefined), the GFP response vs DMSO was 97.4%.
With `CCc1noc(C)c1C(=O)NNC(=O)c1ccc(F)cc1`, the GFP response vs DMSO was 100%.
For the compound `COc1ccccc1OCCNc1cc(N2CCOCC2)ccc1[N+](=O)[O-]`, the GFP response vs DMSO was 106%.
The result for `Cc1cc(C)c2nc(N(CCN(C)C)C(=O)/C=C/c3cccs3)sc2c1` reads 110%; that for `Cc1cc(=O)oc2cc(NC(=O)C3CC(=O)N(Cc4ccccc4)C3)ccc12` (centres undefined), 559% [may fluoresce violet] (active); that for `COc1ccccc1Nc1nnc(SC(C)C(=O)NC2CC2)s1` (centres undefined), 100%.
For `CCc1ccc(S(=O)(=O)N/N=C\c2ccc([N+](=O)[O-])o2)cc1`, the GFP response vs DMSO is 105%.
The result for `O=C(c1ccccc1)N1CCN(c2ccc([N+](=O)[O-])c(NCc3ccco3)c2)CC1` reads 102%; that for `NC(=O)COC(=O)c1ccc2c(c1)C(=O)N(Cc1ccco1)C2=O`, 103%; that for `Cc1ccc(Nc2nc(C)cc(C)c2C(N)=O)cc1`, 209% [may fluoresce violet] (active).
The result for `O=C1c2ccccc2NC(c2ccc(-c3cccc(Cl)c3)o2)N1O` (centres undefined) reads 103%; that for `O=C(CSc1ncccn1)NCCc1ccccc1`, 96.5%.
The result for `O=C(Nc1ccc(S(=O)(=O)NCC2CCCO2)cc1)c1ccc(F)cc1` (centres undefined) reads 101%; that for `O=C(CSc1n[nH]c(=O)n1-c1ccccc1)Nc1ccccc1C(F)(F)F`, 109%; that for `O=C(c1ccco1)N(Cc1nc2ccccc2c(=O)[nH]1)C1CCCC1`, 271% [may fluoresce violet] (active).
On to `Cc1cc(C=O)c(C)n1-c1ccc(NC2CCCCC2)c([N+](=O)[O-])c1`, for which the GFP response vs DMSO is 101%.
The result for `COc1ccc(/C=C(\C#N)c2c[nH]c3ccccc23)cc1` reads 98.7%; that for `O=C(CC1SC(N2CCOCC2)=NC1=O)Nc1ccccc1F` (centres undefined), 91.9%.
The result for `CC(=O)OC(C(=O)NCCc1ccccc1)c1cccnc1` (centres undefined) reads 234% [may fluoresce violet] (active); that for `CCOC(=O)C1CCN(c2c(Nc3cc(C)cc(C)c3)c(=O)c2=O)CC1`, 115%.
The result for `COC(=O)/C(=C\Nc1ccccc1)NC(=O)c1ccc(Cl)cc1Cl` reads 91.1%; that for `O=C(N/N=C/c1cccc([N+](=O)[O-])c1)C1CC(=O)N(c2ccc(Br)cc2)C1` (centres undefined), 100%.
For `CC(Oc1cc2oc(=O)c3c(c2cc1Cl)CCCC3)C(=O)NCc1ccncc1` (centres undefined), the GFP response vs DMSO is 185% [may fluoresce violet] (active).
Next, `O=S(=O)(NC1CC1)c1ccc(F)c(F)c1`: 101%; `O=C(CCc1ccc(S(=O)(=O)N2CCOCC2)cc1)NN=C1CCCCCCC1`: 104%.
Next, `O=C(O)c1cccc2c1C(=O)N(C1CCCC1)C2`: 97.4%; `O=c1c2c(nc3nc[nH]n13)CCC2`: 532% [may fluoresce violet] (active).
With `CC1CCN(C(=O)/C(=C\c2ccccc2)NC(=O)c2ccccc2)CC1`, the GFP response vs DMSO is 106%.
The result for `O=C(C(Cc1ccccc1)n1cccc1)N1CCN(C2CCCCC2)CC1` (centres undefined) reads 96.8%.
The result for `Cc1c(C(=O)Nc2cccc(-c3nnc4n3CCCCC4)c2)oc2ccccc12` reads 104%; that for `O=C(CCN1C(=O)[C@@H]2Cc3ccccc3CN2C1=O)NCCc1ccccc1`, 106%.
The result for `Cc1ccc(F)c(NC(=O)CCOc2ccccc2C)c1` reads 96.5%; that for `O=C(NCc1ccncc1)C1CCN(C(=O)c2cccc(Cl)c2)CC1`, 465% [may fluoresce violet] (active); that for `O=C(Nc1ccc(F)cc1)C1CCCN(S(=O)(=O)c2ccc(-n3cnnn3)cc2)C1` (centres undefined), 106%.
Take `Cc1nc2ccccc2c(=O)n1NC(=O)c1ccccc1`: the GFP response vs DMSO was 99.1%.
Next, `O=C(COc1ccc(-n2cnnn2)cc1)Nc1ccccc1Cl`: 240% [may fluoresce violet] (active); `O=C(c1ccncc1)c1ccc([N+](=O)[O-])cc1`: 90.2%; `O=C(Nc1ccc(F)c([N+](=O)[O-])c1)C1CC(=O)N(Cc2ccccc2)C1` (centres undefined): 101%.
The result for `COc1ccc(-c2sc3ccc(OC)cc3c2C#Cc2ccccn2)cc1` reads 87.4%.
The result for `CC(C)(C)C1CCC(C(=O)NCC(c2cccs2)N2CCOCC2)CC1` (centres undefined) reads 99%; that for `CCCN1C2CCCC1CC(NC(=O)c1cccc(OC)c1)C2` (centres undefined), 93.2%; that for `Cc1ccc2sc(N(CCN(C)C)C(=O)/C=C/c3cccs3)nc2c1C`, 253% [may fluoresce violet] (active).
`CCOC(=O)c1sc2nc(C)nc(SCC(N)=O)c2c1C`: the GFP response vs DMSO is 105%.
With `COc1ccc(-c2c(C(C)=O)c(C)nc3sc4c(=O)n(-c5ccc(C)cc5)nnc4c23)cc1`, the GFP response vs DMSO was 105%.
The result for `Cc1ccc(CCNC(=O)c2ccc3nc4ccccc4c(=O)n3c2)cc1` reads 112%.
Next, `O=C(Cn1[nH]c(=O)c2ccccc2c1=O)Nc1cccc(-c2nnc3n2CCCCC3)c1`: 224% [may fluoresce violet] (active); `Cc1c(C#N)c(NC(=O)c2ccccc2)n(Cc2ccccc2)c1C`: 93.8%.
